Over roughly 33,000 sequences, “E-score (-0.5 to 0.5)” has its median near -0.036; the highest 2% begin near 0.37. What follows is part of a selection rich in the highest values, with near analogues and random picks from the rest.
Each sequence was assayed against T1, Yer064c (UniProt P40041) (assay: PBM E-score (8-mer binding enrichment) (E-score (-0.5 to 0.5)); higher = stronger / more preferred TF binding). Settings: protein concentration: 200 nM; construct: GST-full length.
T1 sequence: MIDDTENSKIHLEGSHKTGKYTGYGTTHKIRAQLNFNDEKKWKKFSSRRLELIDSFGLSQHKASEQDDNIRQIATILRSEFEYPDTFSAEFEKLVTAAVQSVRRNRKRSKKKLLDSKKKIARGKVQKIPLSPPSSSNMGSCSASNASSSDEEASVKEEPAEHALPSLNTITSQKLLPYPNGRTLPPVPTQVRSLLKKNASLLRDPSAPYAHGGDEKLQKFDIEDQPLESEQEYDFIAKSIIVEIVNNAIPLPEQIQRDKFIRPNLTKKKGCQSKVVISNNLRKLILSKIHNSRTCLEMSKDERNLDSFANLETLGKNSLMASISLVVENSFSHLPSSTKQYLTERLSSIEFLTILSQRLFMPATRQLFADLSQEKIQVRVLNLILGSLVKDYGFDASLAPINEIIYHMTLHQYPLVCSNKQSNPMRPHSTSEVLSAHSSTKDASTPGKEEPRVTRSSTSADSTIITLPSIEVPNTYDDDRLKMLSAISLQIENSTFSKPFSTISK
Procedure: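 Universal 'all 10-mer' protein binding microarrays (Agilent AMADID 015681) probed with GST-tagged S. cerevisiae TFs (full-length or DBD) made by in vitro transcription/translation (PURExpress), about 100-200 nM. Bound TF was detected with fluorescent anti-GST. Each ungapped 8-mer (which stands for itself and its reverse complement) is scored by the PBM enrichment score (E-score), a modified Wilcoxon-Mann-Whitney statistic from -0.5 to +0.5, computed with the Universal PBM Analysis Suite. Scale: above 0.35 generally sequence-specific binding.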

Row | Sequence | PBM E-score
1 | CATCACGA | 0.132
2 | AGGAGTCG | 0.375
3 | CGTCACCC | -0.258
4 | ATTCAGTC | 0.341
5 | CTCTGTCC | -0.14
6 | AGTTAGTC | 0.447
7 | ACGCCTAG | -0.133
8 | AATCACGT | 0.382
9 | GACCGGTC | -0.369
10 | CGTCAATC | 0.17
11 | AAAGTCGT | 0.258
12 | GGAGACTA | 0.375
13 | CGTCTTTC | -0.108
14 | CGGCTACA | -0.00254
15 | CCAGGATC | -0.0208
16 | AAGTCAGC | 0.422
17 | AAATCAGC | 0.227
18 | GTCTATCA | 0.0174
19 | CTCTCGGA | 0.144
20 | GAGTCGCA | 0.438
21 | CAACGTGC | -0.137
22 | AGTTAGTG | 0.0232

Row | Sequence | PBM E-score
23 | ACATTCAT | 0.0768
24 | GCGTAGAA | -0.12
25 | AGTTTTGC | 0.0632
26 | GGAATCAA | 0.257
27 | GAGTCCTA | 0.399
28 | CACTAAGC | 0.1
29 | CGGGAGAA | -0.141
30 | AGGTGACA | -0.0676
31 | ATTCGTCG | 0.0523
32 | AAGTACTC | 0.282
33 | GACGGCCC | -0.375
34 | GCTTCGAC | -0.126
35 | GCTATGAC | 0.307
36 | ATAAGTCG | 0.223
37 | GCCAGCAA | -0.238
38 | GTCAGTTA | 0.0503
39 | ATTAGTGG | 0.11
40 | ACGACTGA | 0.321
41 | AGTGATTC | 0.405
42 | GACTCGTA | 0.419
43 | ACGTCATG | 0.21
44 | ATTAATTG | 0.238

Row | Sequence | PBM E-score
45 | CTAGTCAC | 0.461
46 | GACTCAAC | 0.472
47 | CGTCACAG | -0.031
48 | AATGAGCA | -0.0702
49 | TAACTCAA | 0.263
50 | TAGAGTAA | 0.0416
51 | AGTAAGAT | 0.0659
52 | CTAGGTAC | 0.0158
53 | ACGGATTA | 0.1
54 | AGCGAGTA | 0.115
55 | GAATGAGA | 0.0143
56 | CAAGAGTC | 0.434
57 | CGCGTCTA | -0.228
58 | ATTTAATC | 0.366
59 | TAATAGCA | -0.09
60 | TGGGCCCA | -0.123
61 | AGAGAGTG | -0.104
62 | CTTAATAA | 0.136
63 | GTAGTCGA | 0.263
64 | CTCCTCGA | 0.0215
65 | GCCTATCC | -0.207
66 | ACTGTCCG | -0.022

Row | Sequence | PBM E-score
67 | GGTTGGGA | 0.00893
68 | CGCAATCA | 0.302
69 | ACTTATCG | 0.0591
70 | GGTCACGA | 0.0181
71 | CTCTAGGA | 0.0144
72 | CCGGCATC | -0.251
73 | ACCTGACC | -0.13
74 | AATACGCT | -0.136
75 | TACTCTAA | -0.042
76 | TTAGTCAA | 0.464
77 | AGAAGACG | -0.0622
78 | CTACTCAA | 0.162
79 | GGAATCCC | -0.166
80 | AAGCGACA | -0.208
81 | CATCATAC | 0.215
82 | CGCGACTA | 0.397
83 | ATTGGATC | -0.0186
84 | AAAATATA | 0.102
85 | GATTCATA | 0.381
86 | AGTTCATG | 0.215

— the supplement of paper PMC3334620
